According to PubChem BioAssay (NCI):
The panel holds about 83,000 compounds, 20% with a hit somewhere; the sample as a whole holds those more often.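 Single-concentration screen, 48 h exposure, 96-well plates. Endpoint: percent growth. Below 10 = active.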 Values without a mark were called inactive. The source made the active and inactive calls.

Tests used:
Test in all cases: NCI-60 one-dose screen, 48 h (100 = growth as untreated, 0 = no growth, -100 = all killed)
Conditions in all cases: 10 µM unless noted
NCI-H23 lung = tested on: NCI-H23 lung
NCI-H226 lung = tested on: NCI-H226 lung
HOP-62 NSCLC = tested on: HOP-62 NSCLC
NCI-H460 lung = tested on: NCI-H460 lung
HOP-92 NSCLC = tested on: HOP-92 NSCLC
NCI-H522 lung = tested on: NCI-H522 lung
A549/ATCC NSCLC = tested on: A549/ATCC NSCLC
786-0 renal = tested on: 786-0 renal
COLO 205 colon = tested on: COLO 205 colon

SMILES | growth (NCI-H23 lung) | growth (NCI-H226 lung) | growth (HOP-62 NSCLC) | growth (NCI-H460 lung) | growth (HOP-92 NSCLC) | growth (NCI-H522 lung) | growth (A549/ATCC NSCLC) | growth (786-0 renal) | growth (COLO 205 colon)
COc1cc(N2CCC(N(C)C)CC2)ccc1Nc1ncc(Cl)c(Nc2ccccc2P(C)(C)=O)n1 | 5.53% (active) | -44.3% (active) | -4.93% (active) | 7% (active) | -60.2% (active) | -39.4% (active) | -35.8% (active) | -20.6% (active) | -62.7% (active)
CNC(=O)c1cc(Oc2ccc3nc(NC(=O)Nc4ccc(Cl)c(C(F)(F)F)c4)sc3c2)ccn1 | 16.5% | 20.6% | -31.3% (active) | 3.45% (active) | -27.6% (active) | 17.1% | -25.1% (active) | -64.4% (active) | 23.8%
Cc1cc(N(CCNc2ccnc3cc(Cl)ccc23)Cc2cccs2)nc(Cl)n1 | 0.24% (active) | -30.2% (active) | -29.4% (active) | -10.7% (active) | -27.9% (active) | -49.1% (active) | 15.8% | -97.6% (active) | -75.3% (active)
COc1cc2cc(NCc3ccc(Cl)cc3)nc(C)c2cc1OC | 23.7% | 35.5% | 56.5% | 22.6% | 36.3% | 45.7% | 39.8% | 28.2% | 26.5%
O=C(NOCCO)c1cc(CN2OCCCC2=O)c(F)c(F)c1Nc1ccc(I)cc1F | 22.7% | 50.9% | 36.8% | 59.4% | -20% (active) | 45.8% | 28.9% | 64.6% | 5.72% (active)
Nc1cc(C(F)(F)F)c(-c2cc(N3CCOCC3)nc(N3CCOCC3)n2)cn1 | -11.8% (active) | -10.6% (active) | -40.8% (active) | -12.9% (active) | – | -51.7% (active) | -44.8% (active) | -9.19% (active) | -61.3% (active)
Brc1ccc([I+]c2ccc(Br)cc2)cc1 | -9.33% (active) | 45.9% | -83% (active) | 18.6% | -6.41% (active) | -35.7% (active) | 40.5% | 27.7% | -28.7% (active)
CN(C)CCOC(=O)Nc1nc2ccc(Sc3ccccc3)cc2[nH]1 | 44% | 61.8% | 29.1% | 13% | 41.8% | -24% (active) | 38.7% | 42.2% | 8.53% (active)
CC1(O)CCC2CC3OC3(C)CCC3OC3(C)C(O)CC1C2(C)C (stereo not given) | 96% | 115% | 116% | 120% | -15.9% (active) | 97.6% | 92.8% | 104% | 109%
